# Laboratory results reported in PubChem BioAssay (EPA / NIEHS).
# Results filed as inconclusive are left out. Active and inactive are the calls of the source. Rule for the calls: active = hit-call score of the fitted dose curve at least 0.9, where 1 is the maximum; inconclusive = response in the unintended direction; inactive = score below 0.9.
# Target: human Vitamin D Receptor (VDR), VDR (gene 7421) (UniProt P11473)
# Experiment: ATG_VDR_TRANS: Attagene TRANS-FACTORIAL HepG2 Assay for human Vitamin D Receptor (VDR) (AID 2283022)
# How it was run: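 Transactivation by an exogenous VDR-Gal4 chimera in transiently transfected HepG2 cells was measured as reporter transcript level 24 hours after chemical treatment. RT-PCR products were analysed by capillary electrophoresis and fitted in the positive direction relative to DMSO.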
# Chain of human Vitamin D Receptor (VDR), VDR (gene 7421) (P11473 whole entry, looked up): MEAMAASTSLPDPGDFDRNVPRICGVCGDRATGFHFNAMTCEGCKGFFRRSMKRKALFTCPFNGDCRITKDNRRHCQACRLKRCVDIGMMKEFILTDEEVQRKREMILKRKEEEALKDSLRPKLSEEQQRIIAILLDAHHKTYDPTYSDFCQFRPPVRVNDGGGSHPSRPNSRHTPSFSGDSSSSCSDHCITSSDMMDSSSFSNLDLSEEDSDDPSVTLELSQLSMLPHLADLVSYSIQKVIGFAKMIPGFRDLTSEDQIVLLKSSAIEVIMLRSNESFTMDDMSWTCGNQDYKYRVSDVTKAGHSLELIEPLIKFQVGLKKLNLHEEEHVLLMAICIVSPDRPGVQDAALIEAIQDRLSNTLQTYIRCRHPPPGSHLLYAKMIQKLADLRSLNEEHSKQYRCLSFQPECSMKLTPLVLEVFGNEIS
SMILES,outcome,AC50
COCCOCCOCCOCCOC,inactive,
CC(C)c1ccc(C=O)cc1,inactive,
CCCCC/C=C\CCC=O,inactive,
c1cc(N(CC2CO2)CC2CO2)ccc1OCC1CO1 (centres undefined),inactive,
O=C(O)c1cc(Cl)cc([N+](=O)[O-])c1Cl,inactive,
O=S(=O)(Oc1ccc(Cl)cc1Cl)c1ccccc1,inactive,
CCCOCCOCCOCCO,inactive,
NC(=O)NNC(N)=O,inactive,
CCCCC(CC)CCC(CC(C)C)OS(=O)(=O)O (centres undefined),inactive,
C=C(C)[C@@H]1CCC2=CCC[C@@H](C)[C@]2(C)C1,inactive,
O=C(c1ccccc1)C1CCC1,inactive,
COC(F)(F)C(F)(C(F)(F)F)C(F)(F)F,inactive,
CCc1nccnc1C,inactive,
CC[C@H]1OC(=O)[C@H](C)[C@@H](O[C@H]2C[C@@](C)(OC)[C@@H](O)[C@H](C)O2)[C@H](C)[C@@H](O[C@@H]2O[C@H](C)C[C@H](N(C)C)[C@H]2O)[C@](C)(O)C[C@@H](C)C(=NOCOCCOC)[C@H](C)[C@@H](O)[C@]1(C)O,inactive,
CC(CC=O)c1ccccc1 (centres undefined),inactive,
CCCCCC(C)O (centres undefined),inactive,
C=CC(C)(CCC=C(C)C)OC(=O)C(C)C (centres undefined),inactive,

SMILES,outcome,AC50
CCC(C)(C)C1CCCCC1OC(C)=O (centres undefined),inactive,
O=C(O)CCCCCCCCCC(=O)O,inactive,
Oc1ccc(Cl)cc1Cc1cc(Cl)ccc1O,inactive,
C=C(C)C(=O)OCCOc1ccccc1,inactive,
C=CC(=O)OCCOC(=O)C=C,inactive,
Cc1ccc(N)c([N+](=O)[O-])c1,inactive,
CC(C)=CC1CC(C)CCO1 (centres undefined),inactive,
CC(=O)OCc1ccco1,inactive,
O=C1c2cccc(O)c2C(=O)c2c(O)cc(CO)cc21,inactive,
CC(CC=O)CCCC(C)(C)O (centres undefined),inactive,
CCCCCCCCCCCCCCCC[n+]1ccccc1,,26.8 µM (active)
O=C(O)CCCC[C@@H]1SC[C@@H]2NC(=O)N[C@@H]21,inactive,
O=S(=O)(O)c1ccc2cc(O)c(S(=O)(=O)O)cc2c1,inactive,
C=CC(=O)OCCOC1C2CCC1C1CC=CC12 (centres undefined),inactive,
COc1ccc([C@@H]2CC(=O)c3c(O)cc(O[C@@H]4O[C@H](CO[C@@H]5O[C@@H](C)[C@H](O)[C@@H](O)[C@H]5O)[C@@H](O)[C@H](O)[C@H]4O)cc3O2)cc1OC,inactive,
CC(=O)CC(N)=O,inactive,
CC(C)CC(O)Cc1ccccc1 (centres undefined),inactive,
